KCC2 mod – KCC2 cotransporter modulators, thallium flux, primary screen, cell-based, HEK293 KCC2, FluoZin-2 fluorescence, MLSMR; Solute carrier family 12 member 5 (Homo sapiens), Q9H2X9; KCC2 cells, thallium flux FluoZin-2 fluorescence; B-score of Tl+ flux slope (higher = more flux/activation; lower = inhibition) at 10 µM; actives 2.2% (n = 190,000); AID 1456, 2008;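 active means thallium flux slope and its plate-corrected score both differing from the plate sample mean at a set confidence after two filtering rounds, in either direction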;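 further: slope of fluorescence scaled to starting intensity during 10 to 20 s after thallium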
HSV replic up – enhancers of HSV replication in host cells, fold increase, host cell viability; HSV replication augmentation in cells; maximum fold increase; actives 0.005% (n = 220,000); in the data active means maximum fold increase above about 1.5; inconclusive means no clear call, values can overlap the other calls; tested in PC3 cells
Arbovirus inh – antivirals against arbovirus infection, primary screen, cell-based, full library, 10K replicate subset; arbovirus infection cell-based antiviral screen; inhibition, % at 10 µM; actives 0.37% (n = 200,000); in the data active means inhibition above about 30%
Measles CPE – compounds protecting cells from measles virus cytopathic effect, primary screen, measles RdRp inhibitor project, single point, MLSMR library, absorbance; Measles virus-infected cells, CPE protection; protection (pct of control), % at 4 µM; actives 1.5% (n = 140,000); AID 841, 2007; in the data active means protection mostly above about 24%, no sharp cut-off; inactive means mostly below about 26%
ROMK mod – ROMK potassium channel modulators, primary screen, cell-based, thallium flux, MLSMR library; Tet-inducible ROMK, thallium flux fluorescence; actives lie on both sides; B-score at 10 µM; actives 2% (n = 130,000); AID 1918, 2009;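 active means signal ratio slope over the read window, or its plate-corrected B-score, at least 3 SD from the plate mean, either direction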;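 further: B-score of the F/F0 ratio slope over 7 to 12 s after thallium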
Target sequence (P48048 whole entry, looked up): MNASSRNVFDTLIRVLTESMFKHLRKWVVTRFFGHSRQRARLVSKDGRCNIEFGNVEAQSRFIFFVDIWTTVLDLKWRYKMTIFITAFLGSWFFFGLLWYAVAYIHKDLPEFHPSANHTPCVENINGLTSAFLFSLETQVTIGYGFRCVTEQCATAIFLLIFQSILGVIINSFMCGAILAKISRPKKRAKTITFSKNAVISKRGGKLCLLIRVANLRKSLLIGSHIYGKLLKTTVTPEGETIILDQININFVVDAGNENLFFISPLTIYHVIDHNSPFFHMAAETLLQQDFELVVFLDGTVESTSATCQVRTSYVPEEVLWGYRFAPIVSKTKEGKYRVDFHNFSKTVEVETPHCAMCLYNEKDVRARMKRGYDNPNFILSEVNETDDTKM
An asterisk follows results filed as active; i = inactive; ? = inconclusive; nt = no result given. This is a sample that favours compounds with a hit; in the whole collection about 4% have one here.

SMILES	KCC2 mod	HSV replic up	Arbovirus inh	Measles CPE	ROMK mod
CC(CN1CCCC1)C(=O)NN (centres undefined)	-0.74	i	4	nt	0.94
C/C(=N\NC(=S)NCCc1ccccc1)c1cccs1	8.6*	i	-5	6	-0.59
O=c1[nH]c(CN2CCCCC2)nc2c1C1(CCCCC1)Cc1ccccc1-2	-0.77	i	0	3	0.82
S=c1[nH]nc(C2COc3ccccc3O2)o1 (centres undefined)	-6.9*	i	7	5	nt
Cc1ccc(NC(=S)N=Nc2c(O)n(C)c3ccc(S(=O)(=O)N4CCOCC4)cc23)cc1	9.6*	i	-25	2	nt
Nc1nc(-c2ccccc2)c(-c2ccc([N+](=O)[O-])cc2)s1	1.3	i	33*	nt	-0.23
CC1=C(C(=O)NCc2ccccc2)C(c2cccs2)NC(=S)N1 (centres undefined)	-0.62	i	2	nt	-1.4
Cc1cccc(-n2c(C)cc(/C=N/NC(=O)c3ccc(CN4CCOCC4)cc3)c2C)c1	nt	i	-5	7	nt
COC(=O)c1cc(C(=O)c2ccc(Cl)cc2)n2c(=O)/c(=C\N(C)C)sc12	0.7	i	10	nt	-0.18
Cc1ccc(SCC(=O)c2ccc(CC(=O)O)s2)cc1	0.79	i	nt	nt	nt
Cc1nc(SCC(=O)NCc2ccco2)c2c(C)c(C)sc2n1	-0.71	i	9	3	nt
CCn1c(-c2cc(-c3cccc(OC)c3)nc3ccccc23)n[nH]c1=S	2.7*	i	-23	3	0.074
Cc1cc(SC(C)C(=O)Nc2ncc(Cl)cc2Cl)nc2ccccc12 (centres undefined)	0.074	i	6	26*	0.0073
CCOc1ccccc1CNC(=O)c1cc2oc3ccccc3c2n1CC	nt	i	0	35*	-0.15
Cc1ccc(S(=O)(=O)NCc2ccc(C(=O)NCCN(Cc3ccccc3)C(C)C)cc2)cc1	0.19	i	-22	nt	-0.48
COc1ccc(C(=O)/C(C#N)=N/Nc2ccc([N+](=O)[O-])cc2)cc1	-3.6*	i	-21	nt	6*
Cc1ccccc1CSc1nnc(NC(=O)C2COc3ccccc3O2)s1 (centres undefined)	nt	i	48*	2	-0.51
OCCN1CCN(c2nc(-c3ccccc3)c3cc(Cl)ccc3n2)CC1	1.7	i	-30	63*	nt
CCc1ccc(N/C(SC)=C(/C#N)C(N)=O)cc1	nt	i	7	40*	-0.75
CCOc1ccc(C(=O)CC(=O)C(=O)NCCc2ccc(OC)c(OC)c2)cc1	0.68	i	-1	38*	-0.61
CCOC(=O)c1c(NC(=O)CSc2nc3ccccc3c(=O)n2-c2ccc(F)cc2)sc(C(C)=O)c1C	-0.72	i	-9	33*	0.066
Cc1ccc(C(=O)Nc2ccc3c(c2)OCO3)cc1	0.15	i	-23	4	0.14
COC(=O)N/N=C/c1cn(Cc2ccccc2Cl)c2ccccc12	-0.56	i	2	11	-1.1
CSc1ccc(-c2c(C#N)c(N)nc3c2CCCC3)cc1	nt	i	-9	40*	0.51
COC(=O)c1ccccc1N1C(=O)C2C(C1=O)[C@H]1C=C[C@@H]2C1 (some centres undefined)	-0.46	i	0	101*	nt
SMILES	KCC2 mod	HSV replic up	Arbovirus inh	Measles CPE	ROMK mod
COC(=O)C1=C(C)N(CCCC(=O)O)C(=O)NC1c1ccccc1OS(=O)(=O)c1ccc([N+](=O)[O-])cc1 (centres undefined)	nt	i	nt	nt	nt
CCCCC1=CC2=C(c3ccco3)C(=O)C(C)(OC(=O)c3ccc(OC)cc3)C(=O)C2=CN1C1CCCCC1 (centres undefined)	-1	i	nt	nt	nt
Cc1c(NC(=S)Nc2ccccc2C(F)(F)F)cccc1[N+](=O)[O-]	0.25	i	-1	41*	nt
CC1(C)Cc2ccccc2-c2nnc(C(F)(F)F)n21	-0.33	i	7	41*	-0.69
CSc1nc(SCC(=O)O)c2sc3nc(-c4ccccc4)c4c(c3c2n1)CCC4	6.1*	i	nt	nt	1
O=C(O)c1ccccc1O	0.19	i	3	43*	nt
CNC(=S)N/N=C(\C)c1ccc(Cl)s1	13*	i	-7	4	nt
Cc1cc2nc3c(nc2cc1C)C(O)=C3O	1	i	nt	nt	nt
O=c1[nH]c(CSc2nnc(-c3ccccc3)n2-c2ccccc2)nc2ccccc12	0.69	i	4	28*	2.1
O=C(CCCCn1c(=O)c2ccccc2n(CC(=O)NC2CCCC2)c1=O)NC1CCCC1	0.85	i	0	88*	nt
Cc1cc(C(=O)OCc2nnc(-c3ccccc3)o2)c(C)n1-c1ccccc1	0.35	i	10	30	nt
CCOC(=O)c1ccc(-c2ccc(C3Nc4ccccc4C(=O)N3O)o2)cc1 (centres undefined)	7.1*	i	-28	6	-3.8*
CCCOc1ccc(OCCOCCN2CCc3ccccc3C2)cc1	1.1	i	-3	3	-0.13
Cc1c(CNC(=O)c2c([N+](=O)[O-])cnn2C)cnn1C	nt	i	11	nt	nt
N#Cc1ccc(C(=O)Nc2cccc(NC(=O)c3ccco3)c2)c(F)c1	-0.51	i	1	nt	0.94
Cn1c(N)c(C(=O)COC(=O)c2cccc(S(=O)(=O)N3CCCCC3)c2)c(=O)n(C)c1=O	-0.25	i	4	8	-0.24
O=C(COc1ccccc1)NC1=NCCS1	0.68	i	3	78*	0.21
Cc1c(NC(=O)COC(=O)c2ccc(S(=O)(=O)N3CCOCC3)cc2)c(=O)n(-c2ccccc2)n1C	0.61	i	6	nt	-1.1
Cc1ccc(-n2[nH]c3c4c(ccc3c2=O)C(=O)c2ccccc2C4=O)cc1	0.17	nt	4	26	nt
COc1cc(COCC(O)CN2CCOCC2)cc(OC)c1OC (centres undefined)	nt	i	17	32*	nt
CCOC(=O)CC1COCCN1Cc1cn[nH]c1-c1cc(OC)c(OC)c(OC)c1 (centres undefined)	0.028	i	nt	nt	nt
Cc1ccc(C2=[N+]([O-])C(C)(C)N(O)C2(C)C)cc1	0.24	i	-7	46*	nt
NC(=O)CCN(Cc1ccccc1)S(=O)(=O)c1ccccc1	-0.2	i	6	1	0.035
COCC(C)n1c(SCc2nc3ccccc3c(=O)[nH]2)nc2ccccc2c1=O (centres undefined)	-0.085	i	45*	nt	-2
Cc1ccc2c3c([nH]c2c1C)-c1nonc1CC3	nt	i	1	43*	nt
COC(=O)/C(=C/c1ccco1)NC(=O)c1ccccc1	0.051	i	3	7	nt
Cc1cc(SCC(=O)NN)c2cc(Br)ccc2n1	-0.15	i	nt	nt	0.67

From PubChem BioAssay
